The test has as its target GST-Hu-p50 (Homo sapiens, UniProt P19838 7-356). The test can be described thus: protein-binding microarray (PBM); PBM: ~300 nM protein, 6 mM HEPES pH 7.8, 80 mM KCl, 0.5 mM EDTA, 0.5 mM EGTA, 6% glycerol, 35 ng/ul poly-dIdC, 1% milk, 1 h, room temperature; Ap Aiptasia and Nv Nematostella (sea anemones) / Co Capsaspora / Aq Amphimedon (sponge) / Dm Drosophila / Hu human; RHD is the Rel homology domain; high values mean tight binding. Conditions: dsDNA, one strand shown.
GST-Hu-p50, sequence (P19838 7-356): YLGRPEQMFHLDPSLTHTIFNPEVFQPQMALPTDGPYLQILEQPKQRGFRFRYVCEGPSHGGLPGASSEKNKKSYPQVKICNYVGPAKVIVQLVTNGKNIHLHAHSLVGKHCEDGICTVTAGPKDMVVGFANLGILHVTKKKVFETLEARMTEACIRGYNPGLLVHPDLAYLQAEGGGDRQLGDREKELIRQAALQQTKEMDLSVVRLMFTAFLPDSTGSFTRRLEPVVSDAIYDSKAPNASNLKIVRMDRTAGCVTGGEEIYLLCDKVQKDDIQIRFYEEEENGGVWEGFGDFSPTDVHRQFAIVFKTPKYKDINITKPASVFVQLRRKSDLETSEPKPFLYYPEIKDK
In turn, “CCGATTAACATCAAAATTTTCCCTGATGTTAATCGGGTCTTGATTCGCTTGACGCTGCTG” showed a binding signal of 5.99 z-score.
In turn, “CCGATTAACATCAAGTTTTCCCCTGATGTTAATCGGGTCTTGATTCGCTTGACGCTGCTG” came in with a binding signal of 6.59 z-score.
To “CCGATTAACATCAAGGGAAATTCTGATGTTAATCGGGTCTTGATTCGCTTGACGCTGCTG” belongs 5.4 z-score; to “CCGATTAACATCAAATTCCCACATGATGTTAATCGGGTCTTGATTCGCTTGACGCTGCTG”, 2.85 z-score; to “CCGATTAACATCAATGGGATTTCTGATGTTAATCGGGTCTTGATTCGCTTGACGCTGCTG”, 2.6 z-score.
Next, “CCGATTAACATCAAGGGGGTATCTGATGTTAATCGGGTCTTGATTCGCTTGACGCTGCTG”: 4.61 z-score; “CCGATTAACATCAAAATTCCCTATGATGTTAATCGGGTCTTGATTCGCTTGACGCTGCTG”: 5.69 z-score; “CCGATTAACATCAGAAGTGGGAATGATGTTAATCGGGTCTTGATTCGCTTGACGCTGCTG”: 1.13 z-score.
To “CCGATTAACATCAGGGGGAACCATGATGTTAATCGGGTCTTGATTCGCTTGACGCTGCTG” belongs 5.84 z-score; to “CCGATTAACATCAAGGTTTCCCCTGATGTTAATCGGGTCTTGATTCGCTTGACGCTGCTG”, 6.46 z-score.
As to “CCGATTAACATCAGGGAATAACCTGATGTTAATCGGGTCTTGATTCGCTTGACGCTGCTG”, the binding signal stood at 5.21 z-score.
Next, “CCGATTAACATCAGTATTTCCCATGATGTTAATCGGGTCTTGATTCGCTTGACGCTGCTG”: 2.64 z-score; “CCGATTAACATCAGGGGATTCGATGATGTTAATCGGGTCTTGATTCGCTTGACGCTGCTG”: 5.33 z-score.
To “CCGATTAACATCATGGGGAAAAATGATGTTAATCGGGTCTTGATTCGCTTGACGCTGCTG” belongs 5.43 z-score.
To “CCGATTAACATCAACATTCCCCCTGATGTTAATCGGGTCTTGATTCGCTTGACGCTGCTG” belongs 6.48 z-score; to “CCGATTAACATCAACAATTTCCCTGATGTTAATCGGGTCTTGATTCGCTTGACGCTGCTG”, 4.08 z-score; to “CCGATTAACATCAAAAAACCCCTTGATGTTAATCGGGTCTTGATTCGCTTGACGCTGCTG”, 7.64 z-score.
In turn, “CCGATTAACATCACGGGGATTTCTGATGTTAATCGGGTCTTGATTCGCTTGACGCTGCTG” returned a binding signal of 7.58 z-score.
To “CCGATTAACATCACTTTTTCCCCTGATGTTAATCGGGTCTTGATTCGCTTGACGCTGCTG” belongs 5.64 z-score.
In turn, “CCGATTAACATCAGCGGGAATCCTGATGTTAATCGGGTCTTGATTCGCTTGACGCTGCTG” yielded a binding signal of 2.21 z-score.
“CCGATTAACATCAGATTTTCCCATGATGTTAATCGGGTCTTGATTCGCTTGACGCTGCTG” gave a binding signal of 3.82 z-score.
“CCGATTAACATCACCCTGGGAAATGATGTTAATCGGGTCTTGATTCGCTTGACGCTGCTG” gave a binding signal of 2.25 z-score.
To “CCGATTAACATCAGGGGGACTAATGATGTTAATCGGGTCTTGATTCGCTTGACGCTGCTG” belongs 3.8 z-score; to “CCGATTAACATCAAGGGGATCCCTGATGTTAATCGGGTCTTGATTCGCTTGACGCTGCTG”, 5.5 z-score.
Next, “CCGATTAACATCACGGGATTCCCTGATGTTAATCGGGTCTTGATTCGCTTGACGCTGCTG”: 4.17 z-score.
For “CCGATTAACATCAGGGGGTTCTATGATGTTAATCGGGTCTTGATTCGCTTGACGCTGCTG”, the binding signal was 5.89 z-score.
To “CCGATTAACATCAAAAATCCCCTTGATGTTAATCGGGTCTTGATTCGCTTGACGCTGCTG” belongs 8.54 z-score; to “CCGATTAACATCAAAAATACCCTTGATGTTAATCGGGTCTTGATTCGCTTGACGCTGCTG”, 6.41 z-score; to “CCGATTAACATCAAAGCTTCCCCTGATGTTAATCGGGTCTTGATTCGCTTGACGCTGCTG”, 5.4 z-score.
As for “CCGATTAACATCAACTTCCCCCCTGATGTTAATCGGGTCTTGATTCGCTTGACGCTGCTG”, the binding signal was 5.76 z-score.
Regarding “CCGATTAACATCAGAAAATACCCTGATGTTAATCGGGTCTTGATTCGCTTGACGCTGCTG”, the binding signal was 6.32 z-score.
In the case of “CCGATTAACATCAAAAAGACCCCTGATGTTAATCGGGTCTTGATTCGCTTGACGCTGCTG”, the binding signal worked out at 4.67 z-score.
For the sequence “CCGATTAACATCAGGGAATCCCATGATGTTAATCGGGTCTTGATTCGCTTGACGCTGCTG”, the binding signal turned out to be 4.13 z-score.
To “CCGATTAACATCAAGGGGTTTTCTGATGTTAATCGGGTCTTGATTCGCTTGACGCTGCTG” belongs 6.56 z-score.
In turn, “CCGATTAACATCAAAGTCCCGGGTGATGTTAATCGGGTCTTGATTCGCTTGACGCTGCTG” displayed a binding signal of 3.83 z-score.
Next, “CCGATTAACATCAGGGACTTTTATGATGTTAATCGGGTCTTGATTCGCTTGACGCTGCTG”: 6.59 z-score.
To “CCGATTAACATCAGGCAACCCCCTGATGTTAATCGGGTCTTGATTCGCTTGACGCTGCTG” belongs 5.13 z-score; to “CCGATTAACATCAGGGGGGTAACTGATGTTAATCGGGTCTTGATTCGCTTGACGCTGCTG”, 4.07 z-score; to “CCGATTAACATCAGGGGGGACTATGATGTTAATCGGGTCTTGATTCGCTTGACGCTGCTG”, 3.99 z-score.
Sequence “CCGATTAACATCAGGGAAAATAATGATGTTAATCGGGTCTTGATTCGCTTGACGCTGCTG” returned a binding signal of 4.74 z-score.

Source of the values: publication PMC5700166.
